Shown are actives, neighbours in structure and some others; about 0.59% of the full set was active somewhere.
Ec RNAP inh: blocks E. coli RNA polymerase transcription; P0A8V2; fluorescence transcription assay; inhibition, %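 (tested at 10 µM)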; actives 0.2% (n = 62,000); in the data active = inhibition above about 20%
FXIIa inh mix: blocks human factor XIIa in pooled compound mixtures; P00748; purified FXIIa, fluorogenic substrate; inhibition, % at 5 µM; actives 0.2% (n = 62,000)
Target sequence (P00748 20-372 limits assumed): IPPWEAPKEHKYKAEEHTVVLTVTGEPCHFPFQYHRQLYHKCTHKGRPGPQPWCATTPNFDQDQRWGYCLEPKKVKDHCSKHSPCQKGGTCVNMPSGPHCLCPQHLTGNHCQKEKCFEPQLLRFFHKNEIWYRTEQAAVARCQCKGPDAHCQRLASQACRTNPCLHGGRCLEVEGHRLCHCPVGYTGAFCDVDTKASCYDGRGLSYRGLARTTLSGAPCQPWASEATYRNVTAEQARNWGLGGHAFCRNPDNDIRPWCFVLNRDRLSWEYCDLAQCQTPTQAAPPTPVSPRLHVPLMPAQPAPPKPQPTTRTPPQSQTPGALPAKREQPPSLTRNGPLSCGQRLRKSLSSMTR
Target sequence (P00748 373-615 limits assumed): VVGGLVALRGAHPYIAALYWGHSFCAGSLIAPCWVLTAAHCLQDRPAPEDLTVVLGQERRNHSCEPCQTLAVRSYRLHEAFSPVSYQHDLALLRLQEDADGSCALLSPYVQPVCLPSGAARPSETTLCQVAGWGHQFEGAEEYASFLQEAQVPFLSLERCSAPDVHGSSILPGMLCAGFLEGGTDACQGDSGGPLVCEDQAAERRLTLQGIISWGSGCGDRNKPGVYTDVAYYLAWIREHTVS
Smad3 FoxH1 inh: blocks human Smad3 binding to FoxH1 peptide | P84022 | TR-FRET Smad3/Dy647-FoxH1 peptide binding, europium anti-His | inhibition, % at 25 µM | actives 0.29% (n = 88,000);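 active = compounds that reduce the energy-transfer binding signal between the protein and its labelled peptide by more than half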
FXIa inh mix: factor XIa (human) inhibition, mixture screen; purified FXIa, fluorogenic substrate, pooled mixtures; inhibition, % at 5 µM; actives 0.19% (n = 62,000); AID 680;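 note: each value is inhibition by a whole ten-compound pool holding the compound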
Hits are given with their value; i = inactive; nt = no result shown; [ ] = dose if it differs, or a comment. Cut-off read from the data, not from the text of the source, unless noted: active = inhibition above about 20% (passing the limit was not always enough); inactive = the rest.

SMILES	Ec RNAP inh	FXIIa inh mix	Smad3 FoxH1 inh	FXIa inh mix
Oc1ccccc1C(Sc1nc2ccccc2s1)Sc1nc2ccccc2s1	nt	nt	78.0	nt
N=C(N)c1ccc(N=Nc2c(O)ccc3c2[nH]c2ccccc23)cc1	nt	nt	102.2	nt
COC(=O)Cc1c(C)c2ccc(OCc3nn[nH]n3)cc2oc1=O	nt	nt	i	nt
CC(c1ccccc1)C1CC(=O)N(C2CCCCC2)C1=O (stereo not given)	nt	nt	53.7	nt
O=C(O)[C@@H]1[C@H](C(=O)O)[C@@H](C(=O)O)C[C@H]1C(=O)O	nt	nt	i	nt
NC(N)=NC(N)=Nc1ccccc1 (tested in a mixture with another compound)	nt	nt	60.2	nt
COc1ccc(C2=NO[C@@H]3C(=O)N(c4c(C)cccc4C)C(=O)[C@H]23)cc1OC	23.6	i	i	i
C/C(N[O-])=C(\C)[N+]([O-])=[Cu].C/C(N[O-])=C(\C)[N+]([O-])=[Cu].CC(=N\[O-])/C(C)=N/[O-].CC(=N\[O-])/C(C)=N/[O-]	nt	nt	i	nt
Cc1c(NS(=O)(=O)c2ccccc2)cc(Cl)c(O)c1C	26.3	i	i	i
CC(=O)c1ccc(-n2nncc2C(C)(C)C)cc1	i	34.5	i	i
CCOC(=O)c1c(C)[nH]c(C(=O)COC(=O)C2CC2C)c1C (stereo not given)	i	i	i	27.3
O=C(Nc1ccc(-c2nc3ccc(NC(=O)c4cccs4)cc3[nH]2)cc1)c1cccs1	nt	nt	53.8[fluorescence artefact?]	nt
COc1ccc(OC)c(S(=O)(=O)Nc2ccc(Oc3ccccc3)cc2)c1	nt	nt	i	nt
CC(=O)N[C@H](Cc1ccc(O)cc1)C(=O)O	nt	nt	i	nt
CN(C)Cc1c(O)ccc2[nH]cnc12	i	i	i	i
NCCSS(=O)(=O)CCN	nt	nt	61.9	nt
O=C(NCCO)c1ccc(Cl)cc1	nt	nt	57.6	nt
O=C1c2ccccc2[C@@H]([C@H]2c3ccccc3C(=O)c3cc(Br)ccc32)c2ccc(Br)cc21	nt	nt	i	nt
CCOC(=O)NC1(Nc2ccc(Cl)cn2)Oc2ccccc2O1	25.3	i	i	i
O=c1c2ccccc2c2ccccc2c(=O)n1-c1cc2c3ccccc3ccc2c2ccccc12	nt	nt	86.2	nt
O=CN(Cc1ccco1)C1(C(=O)NC2CCCCC2)CCCCC1	i	32.8	i	i
O=C1Oc2ccccc2C(=O)/C1=C/N1C(=O)N/C(=C\c2ccccc2O)C1=O	nt	nt	i	nt
O=C(O)CCn1c(=O)c2ccccc2c2ccccc2c1=O	i	i	i	i
CCOC(=O)c1ccc(NC(=O)C(CC)(CC)C(=O)OCC)cc1	i	50.1	i	i
CCc1cc(C(=O)OC)c(N2C(=O)C3C4C=CC(C4)C3C2=O)s1 (stereo not given)	i	51.6	i	i
SMILES	Ec RNAP inh	FXIIa inh mix	Smad3 FoxH1 inh	FXIa inh mix
COc1ccc(-c2nc(SC)n(C(=O)c3ccco3)n2)cc1	i	i	i	23.8
COC(=O)Cc1c(C)c2c(OCc3nn[nH]n3)cc(C)cc2oc1=O	i	24.2	i	i
Cc1cc(-c2ccccc2C(=O)NCc2ccccc2)on1	i	i	i	26.7
CC(C)(C)c1cnnn1-c1ccc(NC(=O)c2ccc3c(c2)OCO3)cc1	i	i	i	i
CC(=O)Nc1sc2c(c1C#N)CCCCC2	21.8	i	i	i
NC(N)=NC(N)=Nc1c(F)c(F)c(F)c(F)c1F	nt	nt	55.8	nt
Nc1nc(SCC2CCCCC2[N+](=O)[O-])c2[nH]cnc2n1 (stereo not given)	nt	nt	i	nt
CC(C)NC(=O)c1ccc(COCC(F)(F)C(F)F)cc1	nt	nt	65.2	nt
CCCc1[nH]nc2c1C(c1ccccc1OC)C(C#N)=C(N)O2 (stereo not given)	i	i	i	i
Cc1cc(C(C)(C)C)c(OCCCN2CCOCC2)c(C(C)(C)C)c1	nt	nt	i	nt
CSc1ncnc2c1ncn2CC(=O)[C@@H]1CC[C@@H]2[C@H]3CCC4=CC(=O)CC[C@@]4(C)[C@@H]3CC[C@]21C	nt	nt	i	nt
Ic1ccc2c(c1)N(c1ccccc1)c1cc(Nc3ccc4nc5ccc(I)cc5[n+](-c5ccccc5)c4c3)ccc1N2	nt	nt	89.7	nt
C/C(=N\[N-]C(=[SH+])SCc1ccccc1)c1ccccn1.[Cl][Cu]	nt	nt	80.9	nt
CCCc1[nH]nc2c1C(c1cn[nH]c1-c1ccc(F)cc1)C(C#N)=C(N)O2 (stereo not given)	i	i	i	21.1
CC(=O)N(Cc1ccco1)C1(C(=O)NC2CCCC2)CCCCC1	nt	nt	i	nt
O=c1c(-c2ccco2)[n+]([O-])c2ccccc2n1OCc1ccccn1	i	i	i	29.5
O=C1c2ccccc2-c2cc([N+](=O)[O-])c([N+](=O)[O-])cc21	nt	nt	52.2	nt
COc1ccccc1CNC(=O)c1cnc2ccccn2c1=O	i	i	i	20.9
Cc1ccc(C)c([C@@H]2NC(=O)c3ccccc3N2)c1	nt	nt	i	nt
CCOc1ccc(-c2nnn(CC(=O)c3ccc4c(c3)OCCO4)n2)cc1	i	i	i	i

Compound activity from PubChem BioAssay.
